From PubChem BioAssay (Tox21)
Inconclusive results are not listed. The source made the active and inactive calls. Unless noted, calls follow the shape of the dose curve; as a rule, active = well fitted curve in the direction sought with a large enough effect in the repeat runs; inconclusive = weak or mixed curves; inactive = no such curve, though single readings can be large; an effect the other way counts as inactive or inconclusive.

How the values were obtained:
[1] = qHTS assay for small molecules that induce genotoxicity in human embryonic kidney cells expressing luciferase-tagged ATAD5 (AID 651632); also: nearly all actives have a fitted effect of over 15% in size
Method in brief: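 Luminescence read-out: after 16 hr compound exposure at 37C, ATAD5-luciferase HEK293T cells received Amplite, 30 min RT, then CCD imaging. A rise in signal marks genotoxic stress.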

[2] = qHTS assay for small molecule agonists of the p53 signaling pathway - cell viability (AID 651633; calls by dose curve;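 also: p53RE-bla HCT reporter cells with a stable beta-lactamase p53 reporter; series mostly up to about 83 µM; nearly all actives have a fitted effect of over 30% in size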)
Method in brief: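 p53RE-bla cells, seeded at 4,000 per well and rested 5 h at 37 C/5% CO2, received compounds in DMSO for 16 h at 37 C. CellTiter-Glo was then added, and luminescence was read after 30 min at room temperature to gauge cytotoxicity.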

[3] = qHTS assay for small molecules that induce genotoxicity in human embryonic kidney cells expressing luciferase-tagged ATAD5 - cell viability (AID 651634; calls by dose curve; also: nearly all actives have a fitted effect of over 25% in size)
Method in brief: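 HEK293T ATAD5-luc cells, 2,000/well; compound 15.5 hr, 37C/5% CO2; CellTiter-Fluor 30 min, 37C; fluorescence read.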

[4] = qHTS assay for small molecule disruptors of the mitochondrial membrane potential - cell viability (AID 720634; calls by dose curve;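 also: human HepG2 liver cancer cells; series mostly up to about 83 µM; nearly all actives have a fitted effect of over 20% in size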)
Method in brief: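 Luminescence from CellTiter-Glo (ATP content) gave viability in HepG2 cells, read in the same wells as the MMP dye assay after 1 hr compound exposure at 37 C.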

[5] = qHTS assay for small molecule disruptors of the mitochondrial membrane potential (AID 720635)
Method in brief: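 HepG2 cells (2,000/well) attached overnight at 37C, then took compound for 1 hr at 37C, 5% CO2. Mito-MPS dye was added for 30 min; fluorescence was read at 490/535 nm (monomers) and 540/590 nm (aggregates).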

[6] = qHTS assay to test for compound auto fluorescence at 590 nm (red) in HepG2 cells (AID 720674)
Method in brief: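 Intrinsic compound fluorescence in the red window (Ex/Em 540/590 nm) is measured in attached HepG2 cells exposed for 1 hr, DMSO vehicle as baseline, benchmarked to Rose Bengal sodium.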

[7] = qHTS assay to test for compound auto fluorescence at 535 nm (green) in HepG2 cells (AID 720675)
[8] = qHTS assay to test for compound auto fluorescence at 460 nm (blue) in HEK293 cells (AID 720678)
Method in brief: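 Blue-channel (Ex/Em 405/460 nm) intensity measured in HEK293 cultures after overnight compound exposure at 37C; signal expressed relative to triamterene. Cells plated 2,000 per well in 10% dialyzed FBS medium and allowed 4-5 hr to attach.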

[9] = qHTS assay to test for compound auto fluorescence at 590 nm (red) in HEK293 cells (AID 720679)
Method in brief: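 Red-channel autofluorescence (Ex/Em 540/590 nm; Rose Bengal sodium reference) was measured after overnight 37C, 5% CO2 exposure of attached HEK293 cells, 2,000 per well in medium with 10% dialyzed FBS.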

[10] = qHTS assay to test for compound auto fluorescence at 535 nm (green) in HEK293 cells (AID 720680)
[11] = qHTS assay to test for compound auto fluorescence at 460 nm (blue) in HEK293 cell free culture (AID 720681)
Method in brief: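 Test compounds were pinned into cell-free culture medium (DMEM with 10% FBS) and fluorescence was read directly at Ex/Em 405/460 nm. Signals were expressed as fluorescence equivalents of triamterene, with DMSO vehicle as control.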

[12] = qHTS assay to test for compound auto fluorescence at 590 nm (red) in HEK293 cell free culture (AID 720683)
Method in brief: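 Tox21 10K library compounds were pinned into cell-free DMEM with 10% FBS and fluorescence was read at excitation 540 nm. Activity is expressed as Rose Bengal sodium equivalency.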

[13] = qHTS assay to test for compound auto fluorescence at 590 nm (red) in HepG2 cell free culture (AID 720684)
Method in brief: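 Readout: intrinsic compound fluorescence at 590 nm emission after 540 nm excitation, scaled to Rose Bengal sodium. Matrix was cell-free MEM with 10% FBS; DMSO vehicle wells served as control.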

[14] = qHTS assay to test for compound auto fluorescence at 460 nm (blue) in HepG2 cell free culture (AID 720685)
Method in brief: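 Cell-free plates of MEM plus 10% FBS received 23 nL compound or DMSO vehicle; blue-channel (405/460 nm) intensity scored against triamterene as reference fluorophore.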

[15] = qHTS assay to test for compound auto fluorescence at 535 nm (green) in HepG2 cell free culture (AID 720686)
[16] = qHTS assay to test for compound auto fluorescence at 460 nm (blue) in HepG2 cells (AID 720687)
Method in brief: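 Cells (2,000/well in MEM with 10% FBS) attached overnight at 37 C, then were exposed to compound or DMSO for 1 hr at 37 C, 5% CO2. Fluorescence read at Ex/Em 405/460 nm, expressed as triamterene-equivalent signal.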

[17] = target: Glucocorticoid receptor (Homo sapiens) (UniProt P04150); assay: qHTS assay to identify small molecule agonists of the glucocorticoid receptor (GR) signaling pathway (AID 720691; active = well fitted activation curve with a large enough effect in the signal ratio in the repeat runs, not every such curve was filed as active; the % refers to the signal ratio; also: potency is read from the fitted curve at half-maximal effect)
Method in brief: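 HeLa GR-bla reporter line; cells pre-incubated 4 h, compound in DMSO 18 h at 37 C; LiveBLAzer B/G FRET substrate 2 h RT; fluorescence intensity read-out.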

[18] = qHTS assay to test for compound auto fluorescence at 535 nm (green) in HEK293 cell free culture (AID 720682)
Method in brief: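 Green-label autofluorescence (485 nm excitation, 535 nm emission) measured on compound added to cell-free culture medium (DMEM, 10% FBS). Output is expressed relative to fluorescein.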

[19] = target: Glucocorticoid receptor (Homo sapiens) (UniProt P04150); assay: qHTS assay to identify small molecule antagonists of the glucocorticoid receptor (GR) signaling pathway (AID 720692; active = well fitted inhibition curve with a large enough effect in the signal ratio in the repeat runs, not every such curve was filed as active; the % refers to the signal ratio)
Method in brief: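 Read-out: beta-lactamase FRET substrate fluorescence, 2 h at room temperature, in HeLa cells stably carrying a GRE-driven bla reporter. Compounds were co-incubated with 5 nM dexamethasone agonist (final) for 18 h at 37 C.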

Measured: Potency

Chain of Glucocorticoid receptor (Homo sapiens) (P04150 whole entry, looked up): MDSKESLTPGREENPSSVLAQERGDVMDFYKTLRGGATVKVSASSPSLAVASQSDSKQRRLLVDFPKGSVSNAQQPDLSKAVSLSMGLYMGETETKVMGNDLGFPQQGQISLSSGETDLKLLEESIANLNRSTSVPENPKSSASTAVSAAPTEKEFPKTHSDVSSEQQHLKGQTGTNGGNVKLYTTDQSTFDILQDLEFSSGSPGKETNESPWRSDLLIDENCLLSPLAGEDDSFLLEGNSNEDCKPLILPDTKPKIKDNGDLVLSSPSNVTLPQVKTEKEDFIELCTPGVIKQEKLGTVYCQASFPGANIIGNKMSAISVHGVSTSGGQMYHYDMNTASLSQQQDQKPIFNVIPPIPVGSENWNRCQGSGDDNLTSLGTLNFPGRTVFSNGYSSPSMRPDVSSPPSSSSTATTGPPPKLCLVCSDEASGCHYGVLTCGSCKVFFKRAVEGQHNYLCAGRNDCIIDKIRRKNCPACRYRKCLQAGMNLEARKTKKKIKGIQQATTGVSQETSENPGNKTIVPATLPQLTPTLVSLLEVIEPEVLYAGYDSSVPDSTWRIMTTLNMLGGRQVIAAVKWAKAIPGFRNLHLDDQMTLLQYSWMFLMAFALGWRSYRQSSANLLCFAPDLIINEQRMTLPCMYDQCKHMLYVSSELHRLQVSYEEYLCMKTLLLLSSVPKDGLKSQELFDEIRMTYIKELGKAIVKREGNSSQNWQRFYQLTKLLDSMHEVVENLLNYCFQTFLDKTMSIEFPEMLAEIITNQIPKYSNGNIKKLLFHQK

CC1(C)O[C@H]2CC(=O)OC[C@]23[C@H]2CC[C@@]4(C)[C@H](c5ccoc5)OC(=O)[C@H]5O[C@]54[C@]2(C)C(=O)C[C@@H]13
active: [17] 8.49 µM
not listed: [18] | [19]
inactive: all other assays above

O=C1CCC(=O)N1Cl
not listed: [5]
inactive: all other assays above

CC(C)OC(=O)CCC(=O)OC(C)C
not listed: [4] | [5] | [17]
inactive: all other assays above

COC(=O)c1ccccc1C(=O)O
inactive: all assays above

O=C=NCC1CCCC(CN=C=O)C1 (stereo not drawn)
not listed: [5] | [12] | [17] | [19]
inactive: all other assays above

ONc1ccccc1
not listed: [5] | [12]
inactive: all other assays above

C[C@]12CCC(=O)C=C1CC[C@H]1[C@@H]3CC[C@](O)(C(=O)CO)[C@@]3(C)C[C@H](O)[C@@]12F
not listed: [4] | [17] | [19]
inactive: all other assays above
